# From PubChem BioAssay AID1159580 (chemical genetic matrix, 2015)
# Several values for one entry are separate records, joined by “and”; a condition that tells them apart may be missing. Equal entries are not always repeated. About 2,000 (36%) of roughly 5,500 compounds were called active. Inconclusive results (about 18%) are left out. Some of the results follow. A number with no mark means an inactive call. No stated cut-off is given here; in the data, active means normalized growth mostly below about 0.91 (no sharp cut-off); inconclusive means no clear call, values can overlap the other calls; inactive means mostly above about 0.92.
# Assay: chemical genetic growth profiling, strain panel (AID 1159580);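 further: tested at 20 µM; growth read once vehicle control cultures reached saturation at 30 °C; 1 = growth at the plate median or of vehicle wells; lower values mean less growth of the strain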
# Conditions: S. cerevisiae deletion strains, growth OD
smiles,measurement,setting,value
C=C[C@@](C)(O)CCC1C(=C)C[C@H](OC(C)=O)C2C(C)(C)CCCC12C (stereo partly specified),normalized growth,"locus YAL013W, strain DEP1, hits give low values",1.01
same,normalized growth,"locus YAL021C, strain ccr4, hits give low values",1.03
same,normalized growth,"locus YAL026C, strain drs2, hits give low values",1.03
same,normalized growth,"locus YAL030W, strain snc1, hits give low values",1.04
same,normalized growth,"locus YBL061C, strain skt5, hits give low values",1.03
same,normalized growth,"locus YBR009C, strain hhf1, hits give low values",1
same,normalized growth,"locus YBR021W, strain FUR4, hits give low values",0.963
same,normalized growth,"locus YBR023C, strain chs3, hits give low values",1.02
same,normalized growth,"locus YBR171W, strain sec66, hits give low values",1.01
same,normalized growth,"locus YBR229C, strain ROT2, hits give low values",0.972
same,normalized growth,"locus YBR231C, strain swc5, hits give low values",1.05
same,normalized growth,"locus YBR279W, strain paf1, hits give low values",1.02
same,normalized growth,"locus YCL011C, strain gbp2, hits give low values",1.01
same,normalized growth,"locus YCL016C, strain dcc1, hits give low values",1.01
same,normalized growth,"locus YCL029C, strain bik1, hits give low values",0.981
same,normalized growth,"locus YCL061C, strain MRC1, hits give low values",1.01
same,normalized growth,"locus YCL069W, strain vba3, hits give low values",1.03
same,normalized growth,"locus YCR088W, strain abp1, hits give low values",1.04
same,normalized growth,"locus YDL005C, strain med2, hits give low values",1.04
same,normalized growth,"locus YDL035C, strain GPR1, hits give low values",0.961
same,normalized growth,"locus YDL040C, strain nat1, hits give low values",1.03
same,normalized growth,"locus YDL074C, strain BRE1, hits give low values",0.956
same,normalized growth,"locus YDL101C, strain DUN1, hits give low values",1.01
same,normalized growth,"locus YDL185W, strain tfp1, hits give low values",0.952
same,normalized growth,"locus YDL192W, strain arf1, hits give low values",0.976
same,normalized growth,"locus YDR001C, strain nth1, hits give low values",1.03
same,normalized growth,"locus YDR069C, strain doa4, hits give low values",1.07
same,normalized growth,"locus YDR101C, strain arx1, hits give low values",0.977
same,normalized growth,"locus YDR137W, strain rgp1, hits give low values",0.99
same,normalized growth,"locus YDR150W, strain NUM1, hits give low values",1.07
same,normalized growth,"locus YDR159W, strain sac3, hits give low values",1.02
same,normalized growth,"locus YDR162C, strain NBP2, hits give low values",0.965
same,normalized growth,"locus YDR195W, strain ref2",1.06
same,normalized growth,"locus YDR297W, strain sur2, hits give low values",1.05
same,normalized growth,"locus YDR318W, strain mcm21, hits give low values",1.01
same,normalized growth,"locus YDR334W, strain swr1, hits give low values",1.04
same,normalized growth,"locus YDR335W, strain msn5, hits give low values",1.03
same,normalized growth,"locus YDR388W, hits give low values",1
same,normalized growth,"locus YDR392W, strain spt3, hits give low values",0.562 (active)
same,normalized growth,"locus YDR502C, strain sam2, hits give low values",1.03
same,normalized growth,"locus YEL003W, strain gim4, hits give low values",1.02
same,normalized growth,"locus YEL037C, strain rad23, hits give low values",1.02
same,normalized growth,"locus YEL061C, strain CIN8 (second series), hits give low values",1.03
same,normalized growth,"locus YER015W, strain faa2, hits give low values",1.02
same,normalized growth,"locus YER016W, strain bim1, hits give low values",1.03
same,normalized growth,"locus YER110C, hits give low values",0.978
same,normalized growth,"locus YER111C, strain swi4, hits give low values",1.02
same,normalized growth,"locus YER155C, strain BEM2 (second series), hits give low values",0.989
same,normalized growth,"locus YER155C, strain BEM2, hits give low values",0.999
same,normalized growth,"locus YER167W, strain BCK2, hits give low values",1.01
same,normalized growth,"locus YFR010W, strain ubp6, hits give low values",1.05
same,normalized growth,"locus YGL078C, strain dbp3, hits give low values",1.03
same,normalized growth,"locus YGL086W, strain mad1, hits give low values",1.02
same,normalized growth,"locus YGL167C, strain pmr1, hits give low values",1.01
same,normalized growth,"locus YGL173C, strain kem1, hits give low values",1.04
same,normalized growth,"locus YGL227W, strain vid30, hits give low values",1.03
same,normalized growth,"locus YGL240W, strain doc1, hits give low values",1.01
same,normalized growth,"locus YGL248W, strain PDE1, hits give low values",1.02
same,normalized growth,"locus YGL253W, strain hxk2, hits give low values",1.03
same,normalized growth,"locus YGR135W, strain pre9, hits give low values",1.08
same,normalized growth,"locus YGR252W, strain gcn5, hits give low values",1.09
same,normalized growth,"locus YHR013C, strain ard1, hits give low values",1.02
same,normalized growth,"locus YHR027C, strain rpn1, hits give low values",1.04
same,normalized growth,"locus YHR030C, strain SLT2, hits give low values",0.929
same,normalized growth,"locus YHR079C, strain IRE1 (second series), hits give low values",0.982
same,normalized growth,"locus YHR079C, strain IRE1, hits give low values",0.961
same,normalized growth,"locus YHR094C, strain hxt1, hits give low values",0.985
same,normalized growth,"locus YHR129C, strain ARP1, hits give low values",1
same,normalized growth,"locus YHR142W, strain chs7, hits give low values",1
same,normalized growth,"locus YHR200W, strain rpn10, hits give low values",1.01
same,normalized growth,"locus YIL066C, strain RNR3, hits give low values",0.965
same,normalized growth,"locus YIL073C, strain SPO22, hits give low values",0.984
same,normalized growth,"locus YIL125W, strain kgd1, hits give low values",0.976
same,normalized growth,"locus YIR030C, strain dcg1, hits give low values",0.995
same,normalized growth,"locus YJL092W, strain hpr5, hits give low values",1.03
same,normalized growth,"locus YJL095W, strain BCK1 (second series), hits give low values",1.03
same,normalized growth,"locus YJL095W, strain BCK1, hits give low values",1.06 and 0.951
same,normalized growth,"locus YJL115W, strain asf1, hits give low values",1.03
same,normalized growth,"locus YJL129C, strain trk1, hits give low values",0.995
same,normalized growth,"locus YJL134W, strain LCB3, hits give low values",1
same,normalized growth,"locus YJL154C, strain vps35, hits give low values",1.03
same,normalized growth,"locus YJL164C, strain tpk1, hits give low values",0.988
same,normalized growth,"locus YJL166W, strain qcr8, hits give low values",0.982
same,normalized growth,"locus YJL168C, strain set2, hits give low values",1
same,normalized growth,"locus YJL187C, strain SWE1 (second series), hits give low values",1.03
same,normalized growth,"locus YJL187C, strain SWE1, hits give low values",1.02
same,normalized growth,"locus YJR066W, strain TOR1, hits give low values",0.931
same,normalized growth,"locus YJR075W, strain HOC1, hits give low values",1.03
same,normalized growth,"locus YKL009W, strain mrt4, hits give low values",0.956
same,normalized growth,"locus YKL068W, hits give low values",0.975
same,normalized growth,"locus YKL085W, strain MDH1 (second series), hits give low values",0.977
same,normalized growth,"locus YKL085W, strain MDH1, hits give low values",0.977
same,normalized growth,"locus YKL160W, strain elf1, hits give low values",0.995
same,normalized growth,"locus YKR001C, strain vps1, hits give low values",0.993
same,normalized growth,"locus YKR026C, strain gcn3, hits give low values",1.03
same,normalized growth,"locus YKR091W, strain srl3, hits give low values",1.03
same,normalized growth,"locus YLL001W, strain dnm1, hits give low values",0.988
same,normalized growth,"locus YLL026W, hits give low values",1.03
same,normalized growth,"locus YLL041C, strain sdh2, hits give low values",1.02
same,normalized growth,"locus YLR027C, strain aat2, hits give low values",0.992
same,normalized growth,"locus YLR039C, strain RIC1, hits give low values",1.05
same,normalized growth,"locus YLR058C, strain SHM2, hits give low values",1
same,normalized growth,"locus YLR102C, strain apc9, hits give low values",0.995
same,normalized growth,"locus YLR113W, strain HOG1, hits give low values",0.902
same,normalized growth,"locus YLR221C, strain rsa3, hits give low values",1.03
same,normalized growth,"locus YLR258W, strain gsy2, hits give low values",1.03
same,normalized growth,"locus YLR262C, strain YPT6 (second series), hits give low values",0.978
same,normalized growth,"locus YLR268W, strain sec22, hits give low values",0.975
same,normalized growth,"locus YLR320W, strain mms22, hits give low values",1.03
same,normalized growth,"locus YLR330W, strain CHS5, hits give low values",1
same,normalized growth,"locus YLR342W, strain FKS1 (second series), hits give low values",1.04
same,normalized growth,"locus YLR342W, strain FKS1, hits give low values",1.03
same,normalized growth,"locus YLR357W, strain rsc2, hits give low values",1.01
same,normalized growth,"locus YLR370C, strain arc18, hits give low values",1.02
same,normalized growth,"locus YLR371W, strain rom2, hits give low values",1.02
same,normalized growth,"locus YLR384C, strain iki3, hits give low values",1.03
same,normalized growth,"locus YLR418C, strain cdc73, hits give low values",0.98
same,normalized growth,"locus YML016C, strain PPZ1, hits give low values",0.999
same,normalized growth,"locus YML032C, strain rad52, hits give low values",0.976
same,normalized growth,"locus YML120C, strain ndi1, hits give low values",0.984
same,normalized growth,"locus YML124C, strain tub3, hits give low values",1
same,normalized growth,"locus YMR058W, strain fet3, hits give low values",1.04
same,normalized growth,"locus YMR078C, strain ctf18, hits give low values",0.987
same,normalized growth,"locus YMR125W, strain sto1, hits give low values",1.05
same,normalized growth,"locus YMR129W, hits give low values",1.02
same,normalized growth,"locus YMR205C, strain PFK2, hits give low values",0.958
same,normalized growth,"locus YMR223W, strain ubp8, hits give low values",0.986
same,normalized growth,"locus YMR231W, strain pep5, hits give low values",1.04
same,normalized growth,"locus YMR307W, strain GAS1, hits give low values",0.912
same,normalized growth,"locus YNL067W, strain RPL9B, hits give low values",1.04
same,normalized growth,"locus YNL071W, strain lat1, hits give low values",0.928
same,normalized growth,"locus YNL153C, strain GIM3, hits give low values",1.02
same,normalized growth,"locus YNL183C, strain NPR1, hits give low values",0.918
same,normalized growth,"locus YNL209W, strain ssb2, hits give low values",1.03
same,normalized growth,"locus YNL233W, strain BNI4, hits give low values",1.02
same,normalized growth,"locus YNL248C, strain rpa49, hits give low values",1.03
same,normalized growth,"locus YNL250W, strain rad50, hits give low values",0.989
same,normalized growth,"locus YNL271C, strain bni1, hits give low values",1
same,normalized growth,"locus YNL298W, strain CLA4, hits give low values",1
same,normalized growth,"locus YNL307C, strain MCK1, hits give low values",0.996
same,normalized growth,"locus YNL322C, strain KRE1 (second series), hits give low values",0.984
same,normalized growth,"locus YNR049C, strain mso1, hits give low values",1.03
same,normalized growth,"locus YNR052C, strain pop2, hits give low values",1.02
same,normalized growth,"locus YOL006C, strain TOP1, hits give low values",1.02
same,normalized growth,"locus YOL012C, strain htz1",1.3
same,normalized growth,"locus YOL147C, strain pex11, hits give low values",1
same,normalized growth,"locus YOR001W, strain rrp6, hits give low values",1.02
same,normalized growth,"locus YOR061W, strain CKA2, hits give low values",0.971
same,normalized growth,"locus YOR069W, strain VPS5, hits give low values",1.01
same,normalized growth,"locus YOR070C, strain gyp1, hits give low values",1
same,normalized growth,"locus YOR080W, strain dia2, hits give low values",1.04
same,normalized growth,"locus YOR083W, strain WHI5, hits give low values",0.976
same,normalized growth,"locus YOR106W, strain vam3, hits give low values",0.986
same,normalized growth,"locus YOR136W, strain idh2, hits give low values",1.01
same,normalized growth,"locus YOR144C, strain elg1, hits give low values",0.995
same,normalized growth,"locus YOR184W, strain ser1, hits give low values",0.928
same,normalized growth,"locus YOR231W, strain MKK1, hits give low values",0.917
same,normalized growth,"locus YOR265W, strain rbl2, hits give low values",1.04
same,normalized growth,"locus YOR270C, strain vph1, hits give low values",0.963
same,normalized growth,"locus YOR290C, strain snf2, hits give low values",0.946
same,normalized growth,"locus YOR316C, strain cot1, hits give low values",0.997
same,normalized growth,"locus YPL051W, strain arl3, hits give low values",0.996
same,normalized growth,"locus YPL078C, strain atp4, hits give low values",0.976
same,normalized growth,"locus YPL106C, strain sse1, hits give low values",1.01
same,normalized growth,"locus YPL240C, strain hsp82, hits give low values",1.02
same,normalized growth,"locus YPL256C, strain CLN2, hits give low values",0.95
same,normalized growth,"locus YPR119W, strain clb2, hits give low values",1
same,normalized growth,"locus YPR141C, strain kar3, hits give low values",0.993
same,normalized growth,"locus YPR163C, strain tif3, hits give low values",1.01
same,normalized growth,"locus YPR167C, strain met16, hits give low values",0.996
same,normalized growth,"strain wtn01, hits give low values",0.958
